Experimental data as given in PubChem BioAssay AID492956 (The Scripps Research Institute Molecular Screening Center, 2010).
Out of some 340,000 compounds screened, about 3,300 (0.97%) were called active. Only a selection was taken, and actives are over-represented in it overall. Unmarked numbers belong to inactive results.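 How the source made its calls: active means inhibition above the mean over all tested compounds plus 3 SD (cut at about 30% in these data); inactive means the rest.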

molecular target: Platelet-activating factor acetylhydrolase 2, cytoplasmic (Homo sapiens) (UniProt Q99487); test: PAFAH2 enzyme inhibitors, primary screen, biochemical, fluorescence polarization, human (AID 492956); conditions: recombinant PAFAH2, FP-rhodamine activity probe, at 3.39 µM, hits give high values;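 further: inhibitors block probe labeling of enzyme so polarization drops; 0% = enzyme with DMSO and 100% = wells lacking PAFAH2 protein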

Q: Which inhibition does the source give for `COc1ccccc1-c1cnn2c(N3CCOCC3)cc(C)nc12` here?
A: The inhibition was -3.57%.

Q: How did the inhibition turn out when `O=C(COC(=O)c1cccnc1Cl)NC12CC3CC(CC(C3)C1)C2` was run?
A: The inhibition was 86.5% (active).

Q: How did the inhibition turn out when `CCN(C(=O)COC(=O)c1cc(NS(=O)(=O)c2ccc(Cl)c([N+](=O)[O-])c2)ccc1O)C1CCCCC1` was run?
A: Its inhibition is 14.6%.

Q: With `S=c1nc2ccccc2c2nc(-c3cccnc3)[nH]n12` as the compound, how does the inhibition read?
A: Its inhibition is 6.52%.

Q: With `COc1ccc(N(C(=O)c2cccnc2)S(=O)(=O)c2ccc(OC)c(OC)c2)cc1` as the compound, how does the inhibition read?
A: The inhibition was -3.27%.

Q: How did the inhibition turn out when `COCCNC(=O)CN(Cc1ccco1)C(=O)CCC(=O)Nc1nccs1` was run?
A: The inhibition was -1%.

Q: `Cc1ccc2oc(=O)ccc2c1` was tested. Which inhibition did it give?
A: The inhibition was 1.28%.

Q: With `Cc1ccc(S(=O)(=O)N(NC2=NS(=O)(=O)c3ccccc32)C(=O)c2ccccc2)cc1` as the compound, how does the inhibition read?
A: The inhibition was -5.48%.

Q: With `CC(=O)c1c(N2CCN(c3ccc(F)cc3)CC2)nc(=S)n(-c2ccccc2)c1C` as the compound, how does the inhibition read?
A: Its inhibition is -5.81%.

Q: `O=C(Nc1nnc(SCc2ccccc2Cl)s1)c1cccc([N+](=O)[O-])c1` was tested. Which inhibition did it give?
A: Its inhibition is 32.2% (active).

Q: How did the inhibition turn out when `CCOC(=O)C(=CNNc1ccsc1C(=O)OC)C(=O)OCC` was run?
A: Its inhibition is -1.37%.

Q: With `CC(C)(C)NC(=O)c1cccc(NC(=O)Cc2ccc(Br)cc2)c1` as the compound, how does the inhibition read?
A: Its inhibition is -0.14%.

Q: For `CC(C)C1N=C2c3ccccc3N=C(SCC(=O)c3ccc(O)c(O)c3)N2C1=O` (stereo not given), which inhibition is on record?
A: The inhibition was 43.8% (active).

Q: How did the inhibition turn out when `CC(C)(C)OC(=O)C[C@@H]1C/C=C\C[C@H](CC(=O)N[C@@H](CO)Cc2ccccc2)C(=O)N[C@H](Cc2ccccc2)COC1=O` was run?
A: The inhibition was -5.38%.

Q: With `O=c1cc(O)c(-c2cccc(C(F)(F)F)c2)c(Cl)[nH]1` as the compound, how does the inhibition read?
A: Its inhibition is -1.33%.

Q: With `O=C(COC(=O)[C@H](Cc1ccccc1)NC(=O)c1cccs1)Nc1cc(F)ccc1F` as the compound, how does the inhibition read?
A: Its inhibition is 4.42%.

Q: Which inhibition does the source give for `Cc1cc(=O)oc2c(C)c(OC(C)C(=O)NC3CCN(Cc4ccccc4)CC3)ccc12` (stereo not given) here?
A: Its inhibition is 1.42%.

Q: For `CC(OC(=O)c1c(F)cccc1F)C(=O)NCCC1=CCCCC1` (stereo not given), which inhibition is on record?
A: The inhibition was 8.3%.

Q: How did the inhibition turn out when `C[C@H]1CCC(=O)N([C@H](CSc2ccccc2)Cc2ccccc2)CC1` was run?
A: The inhibition was 4.65%.

Q: Which inhibition does the source give for `Nc1nnnn1/N=C/c1cc([N+](=O)[O-])ccc1O` here?
A: The inhibition was -12.5%.

Q: Which inhibition does the source give for `COc1ccc(COC(=O)c2ccc(Cl)c(S(=O)(=O)N3CCOCC3)c2)cc1F` here?
A: The inhibition was 8%.

Q: How did the inhibition turn out when `CNC(=O)C1CC(=O)N(Cc2ccc3c(c2)OCO3)C(=Nc2ccc(F)cc2)S1` (stereo not given) was run?
A: Its inhibition is 0.97%.

Q: Which inhibition does the source give for `O=C(O)c1ccccc1N=N/C(=N/Nc1cc(S(=O)(=O)O)ccc1O)c1ccccc1` here?
A: The inhibition was 50.6% (active).

Q: With `COc1ccc(Cc2nc3ccc(C(=O)N4CCC(N(C)C)C4)cc3o2)cc1` (stereo not given) as the compound, how does the inhibition read?
A: The inhibition was 1.02%.

Q: With `CN(C)S(=O)(=O)c1cccc(NC(=O)COC(=O)c2cc(=O)[nH]c(=O)[nH]2)c1` as the compound, how does the inhibition read?
A: Its inhibition is 0.25%.

Q: Which inhibition does the source give for `O=C(Nc1cccc2c1CCCC2)C1CCN(C(=O)NC2CCCCC2)CC1` here?
A: Its inhibition is -4.67%.

Q: For `CN(CCc1ccccc1)C(=O)c1cccc(NC(=O)Cc2cccc(NC(=O)C3CCCN(C(=O)C4CCC4)C3)c2)c1` (stereo not given), which inhibition is on record?
A: Its inhibition is -1.94%.

Q: For `COc1ccc(NC(=O)c2cccc(Cl)c2)c[n+]1[O-]`, which inhibition is on record?
A: The inhibition was -0.76%.

Q: How did the inhibition turn out when `Cc1cc(NC(=O)COc2ccc([N+](=O)[O-])cc2)no1` was run?
A: The inhibition was -0.25%.

Q: Which inhibition does the source give for `O=C(NCc1cccnc1)c1cccnc1Sc1ccc(Cl)cc1` here?
A: Its inhibition is 2.4%.

Q: Which inhibition does the source give for `Cn1c(NC(=O)c2ccco2)c(-c2ccccc2Cl)c(=O)c2ccccc21` here?
A: The inhibition was -1.9%.

Q: With `O=C(COC(=O)c1cccs1)NCc1cccs1` as the compound, how does the inhibition read?
A: Its inhibition is 44.2% (active).

Q: For `COc1cccc2oc(CCc3ccccc3)cc(=O)c12`, which inhibition is on record?
A: Its inhibition is 6.23%.

Q: With `O=C(NCc1ccccc1Cl)C1CCCO1` (stereo not given) as the compound, how does the inhibition read?
A: Its inhibition is 6.52%.

Q: `Cc1ccc(C)c(NC(=O)C2Cc3ccccc3CN2C(=O)OCc2ccccc2)c1` (stereo not given) was tested. Which inhibition did it give?
A: The inhibition was 5.89%.

Q: Which inhibition does the source give for `O=C(OCCOc1ccccc1F)c1cc(S(=O)(=O)N2CCOCC2)ccc1F` here?
A: The inhibition was -1.58%.

Q: With `Cc1sc(NC(=O)c2ccc3ncsc3c2)c(C(N)=O)c1C` as the compound, how does the inhibition read?
A: The inhibition was 1.28%.

Q: For `Cc1ccc(CNC(=O)COC(=O)C2CCC2)cc1`, which inhibition is on record?
A: Its inhibition is 3.66%.

Q: `COc1ccc(O)c(C(=O)c2cnc3onc(C(C)C)c3c2)c1` was tested. Which inhibition did it give?
A: The inhibition was -6.85%.

Q: Which inhibition does the source give for `Cc1ccc(NC(=O)COC(=O)C2C3CC4OC(=O)C2C4C3)cc1Cl` (stereo not given) here?
A: The inhibition was 88.2% (active).

Q: With `O=C(Nc1ccc(S(=O)(=O)N2CCCCC2)cc1)C1CC(=O)N(c2ccc(F)cc2)C1` (stereo not given) as the compound, how does the inhibition read?
A: The inhibition was -0.7%.

Q: `CC(NC(=O)c1ccccc1)C(=O)Nc1ccccc1` (stereo not given) was tested. Which inhibition did it give?
A: Its inhibition is -1.79%.

Q: For `Cc1cc(-n2cnc(-c3cn(C)nc3C)n2)no1`, which inhibition is on record?
A: Its inhibition is 2.99%.

Q: `NC(=O)COc1ccccc1C(=O)NC12CC3CC(CC(C3)C1)C2` was tested. Which inhibition did it give?
A: Its inhibition is 6.96%.

Q: For `C=C1c2c(Cl)ccc(O)c2C(O)=C2C(=O)[C@]3(O)C(O)=C(C(N)=O)C(=O)[C@@H](N(C)C)[C@@H]3[C@@H](O)C12` (stereo not given in full), which inhibition is on record?
A: Its inhibition is 42% (active).

Q: `O=S(=O)(NCc1ccccc1Br)c1ccccc1Br` was tested. Which inhibition did it give?
A: Its inhibition is 3.56%.

Q: Which inhibition does the source give for `CCCCNS(=O)(=O)c1ccc2nc(SCC(=O)Nc3cc(C)cc(C)c3)[nH]c2c1` here?
A: The inhibition was -16.9%.

Q: Which inhibition does the source give for `O=C(O)c1ccc(NS(=O)(=O)c2ccc3c(c2)C(=O)c2cc(S(=O)(=O)Nc4ccc(C(=O)O)cc4)ccc2-3)cc1` here?
A: Its inhibition is 4.82%.

Q: Which inhibition does the source give for `CCOc1ccc(NC(=O)C2CCN(C(=O)N3CCOc4ccccc43)CC2)cc1` here?
A: Its inhibition is -3.71%.

Q: For `CCCCn1c(O)c(N=NC(=O)Cn2c(C(F)(F)F)nc3ccccc32)c2ccccc21`, which inhibition is on record?
A: Its inhibition is -3.07%.

Q: `COc1ccc(C2=NN(c3nc4ccccc4s3)C(=O)C2)cc1` was tested. Which inhibition did it give?
A: The inhibition was 48.2% (active).

Q: How did the inhibition turn out when `CC1(C)C2CCC1(CS(=O)(=O)NCCc1c[nH]c3ccccc13)C(=O)C2` (stereo not given) was run?
A: The inhibition was 4.84%.

Q: `Cc1ccc(NC(=O)COC(=O)C2CC2)cc1S(=O)(=O)N1CCOCC1` was tested. Which inhibition did it give?
A: The inhibition was 77.5% (active).

Q: `O=C(CSCc1c(Cl)cccc1Cl)NN1C(=O)c2ccccc2C1=O` was tested. Which inhibition did it give?
A: The inhibition was 11.8%.

Q: `CC(=O)Nc1ccc(NC(=O)COC(=O)c2ccccc2C(=O)c2ccccc2)cc1` was tested. Which inhibition did it give?
A: The inhibition was 32.1% (active).

Q: Which inhibition does the source give for `COc1ccccc1CSc1ncc(-c2ccc([N+](=O)[O-])cc2)[nH]1` here?
A: Its inhibition is 12%.

Q: `CC(=O)Nc1ccccc1OC(=O)N1CCOCC1` was tested. Which inhibition did it give?
A: The inhibition was 7.14%.

Q: How did the inhibition turn out when `COc1ccc(/C=C/C(=O)OCC(=O)Nc2cccc(Oc3ccccc3)c2)c(OC)c1` was run?
A: Its inhibition is 44.5% (active).

Q: Which inhibition does the source give for `CCN(C(=O)COC(=O)c1sccc1C)c1c(N)n(Cc2ccccc2)c(=O)[nH]c1=O` here?
A: The inhibition was -2.58%.

Q: `O=C(Nc1ccc(Br)cc1)c1cccc(NC(=O)C2C3CC4OC(=O)C2C4C3)c1` (stereo not given) was tested. Which inhibition did it give?
A: Its inhibition is -8.44%.
